Measured values from PubChem BioAssay (NCI).
About 83,000 compounds went through this panel and 20% of them were active in at least one assay; those are over-represented in the sample as a whole.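 Values shown are percent growth following 48 h exposure of cells in 96-well plates to a single concentration of compound; below 10 was considered active.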 Active and inactive are the calls of the source.

tested on: HL-60(TB) leukemia; experiment: NCI-60 one-dose screen, 48 h (100 = growth as untreated, 0 = no growth, -100 = all killed); conditions: 10 µM unless noted

Row | Structure (SMILES) | growth
1 | Cc1ccc(C(=O)NC2c3ccccc3Oc3ccccc32)cc1 | -3.42% (active)
2 | CC(C)(C)c1cc(/C=N/NC(=O)c2ccccc2NC(=O)c2cccs2)c(O)c(C(C)(C)C)c1 | 14.1% (inactive)
3 | C[n+]1c(-c2ccccc2)c2cc(N)ccc2c2ccccc21 | 59.4% (inactive)
4 | CC1=CC(=O)C=CC1=Nc1ccc(N(C)C)cc1 | -1.75% (active)
5 | CCCCCCCCCCCCNC(=O)N[C@H](C(=O)N[C@H]1/C=C/OCCNC(=O)/C=C/[C@H](C(C)C)NC1=O)C(C)C | 93.8% (inactive)
6 | Cc1ccc2nc(NC(=O)CSc3nc(Nc4ccc([N+](=O)[O-])cc4)c(C#N)c(-c4ccccc4)n3)sc2c1 | 95.2% (inactive)
7 | CSc1ccc(-c2cc(-c3ccc(NC(=O)CCCN4CCCC4)cc3)nc(-c3ccc(NC(=O)CCCN4CCCC4)cc3)c2)cc1 | 60.8% (inactive)
8 | COc1cccc(NC(=O)c2c(-c3ccccc3)c(-c3ccccc3)n[nH]c2=O)c1 | 95.5% (inactive)
9 | Cc1[nH]c(/C=C2\C(=O)Nc3ccc(F)cc32)c(C)c1C(=O)NC[C@H](O)CN1CCOCC1 | 4.41% (active)
10 | O=[N+]([O-])c1cc([N+](=O)[O-])c(N2CCCC2)cc1NN=C(c1ccc(O)cc1)c1ccc(O)cc1 | 122% (inactive)
11 | Nc1cc(Br)cc2c1[nH]c(=O)c1ccccc12 | 91.6% (inactive)
12 | CC(C)CC(=O)Nc1n[nH]c2c1CN(C(=O)C1CCN(C)CC1)C2(C)C | -26.2% (active)
13 | CCOC(=O)c1cc(C(=O)c2ccc(O)c(O)c2)n2ccc(-c3ccn4c(C(=O)c5ccc(O)c(O)c5)cc(C(=O)OCC)c4c3)cc12 | 73.8% (inactive)
14 | O=[N+]([O-])c1ccc(Oc2ccc(-c3ccccc3)cc2)cc1 | 78.7% (inactive)
15 | COc1ccc2c(c1)CCNC21C(=O)Nc2c(Br)cc(Br)cc21 (centres undefined) | 117% (inactive)
16 | CC(C)n1nc(-c2ccc3oc(N)nc3c2)c2c(N)ncnc21 | 11.4% (inactive)
17 | COc1ccc(C(=O)Nc2ncc(Cc3ccc(Cl)cc3)s2)cc1 | -11% (active)
18 | C=C(C)[C@@H]1CC[C@]2(C)[C@H](CC[C@@H]3[C@H]4[C@H]5OC[C@@]4(CCC5(C)C)CC[C@]32C)[C@@]1(C)CCCN | -4.66% (active)
19 | Clc1ccc(/C=C2\CCCC3C2=Nc2ccccc2NC3c2ccc(Cl)cc2)cc1 (centres undefined) | 73.9% (inactive)
20 | Cc1ccc(Cl)cc1Nc1nc(C(F)(F)F)ccc1C(=O)N/N=C/c1c(Cl)cccc1Cl | 17.3% (inactive)

Row | Structure (SMILES) | growth
21 | COCCOCCCl | 110% (inactive)
22 | Cc1ccc2c(c1)n([O-])c1cc(Cl)ccc1[n+]2=O | 67.8% (inactive)
23 | CN(C)CCSC1=Nc2ccc(Cl)cc2C(c2ccccc2Cl)N(C)C1 (centres undefined) | 35.1% (inactive)
24 | O=C(Nc1ncc(Cc2cc(C(F)(F)F)ccc2Cl)s1)c1cccs1 | 30.6% (inactive)
25 | Cc1ccc2c3c(cccc13)-c1ccccc1C2=O | 99% (inactive)
26 | Nc1ncnc2c1ncn2C1OC(CO)C2OC21 (centres undefined) | 114% (inactive)
27 | O=C(O)c1cc(I)ccc1O | 103% (inactive)
28 | CN1CCN(CCCOc2ccc3nc(Nc4ccc(Cl)c(C(F)(F)F)c4)ccc3c2)CC1 | 63.7% (inactive)
29 | CN(CCC#N)c1ccc(/C=C(\C#N)c2cccc(C(F)(F)F)c2)cc1 | 69.5% (inactive)
30 | Nc1cc2c(cc1Br)-c1cc(Cl)ccc1C2=O | 83.8% (inactive)
31 | COc1ccc(NC(=O)c2cc(NCc3cc(O)ccc3O)ccc2O)cc1 | 43.8% (inactive)
32 | O=C1/C(=C/c2ccccn2)CCc2ccccc21 | 56.6% (inactive)
33 | COc1ccc(CCN2C(=O)C(C)(C)SC2=S)cc1OC | 106% (inactive)
34 | Nc1n[nH]c2cc(F)c([C@@H]3Nc4ccc5[nH]ncc5c4[C@H]4C5CCC(C5)[C@@H]34)cc12 (some centres undefined) | -22.4% (active)
35 | C=C1C(=O)O[C@H]2[C@H]1CC/C(COC(=O)N1CCC[C@H]1C(=O)Nc1ccc(OC)c(C(N)=O)c1O)=C\CC[C@@]1(C)O[C@@H]21 | -10% (active)
36 | O=C(O)c1cccc2c1Cc1cc([N+](=O)[O-])ccc1-2 | 120% (inactive)
37 | Cn1cc(-c2csc(-c3cn(CCCN4CCOCC4)c4ccc(F)cc34)n2)c2cccnc21 | 69.9% (inactive)
38 | NS(=O)(=O)c1ccc(CCN2C(=O)/C(=C\c3ccc(Cl)cc3)C=C2c2ccc3ccccc3c2)cc1 | 99.5% (inactive)
39 | CCCCCCCCCCCC(c1ccccc1)N(C)C (centres undefined) | 104% (inactive)
